The campaign covered roughly 5,500 compounds. About 2,000 (36%) were called active. Roughly 18% stayed inconclusive and do not appear here. Some of the results follow. A number with no mark means an inactive call. No stated cut-off is given here; in the data, active means normalized growth mostly below about 0.91 (no sharp cut-off); inconclusive means no clear call, values can overlap the other calls; inactive means mostly above about 0.92.

This note sets out measurements from PubChem BioAssay AID1159580 (chemical genetic matrix, 2015).

The assay is described as follows: chemical genetic growth profiling, strain panel (AID 1159580).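 Further: tested at 20 µM; growth read once vehicle control cultures reached saturation at 30 °C; 1 = growth at the plate median or of vehicle wells; lower values mean less growth of the strain.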 The conditions noted are these: S. cerevisiae deletion strains, growth OD.

Take `COc1ccc2c(c1OC)C(=O)O[C@H]2[C@@H]1c2cc3c(cc2CCN1C)OCO3`: the normalized growth is, setting by setting: (locus YAL013W, strain DEP1, hits give low values) 1.01; (locus YAL040C, strain CLN3, hits give low values) 0.973; (locus YCL061C, strain MRC1 (second series), hits give low values) 1.01; (locus YDR363W, strain ESC2, hits give low values) 1.02; (locus YER002W, strain NOP16, hits give low values) 1.03; (locus YGR078C, strain PAC10, hits give low values) 0.428 (active). Also, the normalized growth (locus YMR263W, strain SAP30, hits give low values) was 1; the normalized growth (locus YNL197C, strain WHI3, hits give low values) is 1.01; the normalized growth (locus YNL224C, strain SQS1, hits give low values) is 0.996; the normalized growth (locus YNL322C, strain KRE1, hits give low values) was 1.02; the normalized growth (locus YOR083W, strain WHI5 (second series), hits give low values) is 1.07; the normalized growth (locus YPL055C, strain LGE1, hits give low values) is 1.01.
